# Reference: PubChem BioAssay
# Activity calls are given as the source filed them. Unless noted, no rule for the calls is given here.
# Experiments:
# [1] = system: Wnt5a (protein binding on small-molecule microarray); experiment: Wnt5a binders on small-molecule microarray, primary screen, biophysical, 635/667 nm fluorescence (AID 1142); details: 635 nm fluorescence, higher = more signal;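 also: fluorescence read at 667 nm with signal to noise per printed feature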
# [2] = cell viability in Huh7 cells, primary screen, cytotoxicity control for HCV replication inhibitor project, CellTiter-Glo luminescence, basal, 48 h (AID 1143); details: Huh7 HCV replicon, higher = more signal, called active from +8 up or from −8 down;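 also: Huh7 hepatoma cells carrying a hepatitis C replication reporter with no stimulus; test concentration not given here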
# [3] = P. aeruginosa biofilm formation inhibitors, primary screen, PAO1 strain, BacTiter-Glo luminescence, LB-PBS (AID 1144); details: 12 h, higher = more signal
# [4] = CREB reporter modulators without forskolin, primary screen, cell-based, PC12, CRE-LacZ reporter, unstimulated (AID 1145); details: no forskolin, luminescence, 4.5 h, higher = more signal, called active from +8 up or from −8 down
# [5] = CREB reporter modulators under forskolin, primary screen, cell-based, PC12, CRE-LacZ reporter, forskolin-stimulated (AID 1146); details: luminescence, 4.5 h, higher = more signal, called active from +8 up or from −8 down;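 also: PC12 cells with 6xCRE LacZ reporter stimulated by forskolin 10 µM; beta-galactosidase reporter signal reflecting CREB driven transcription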
# [6] = target: Streptavidin (Streptomyces avidinii) (UniProt P22629); experiment: streptavidin binders on small-molecule microarray, primary screen, artefact control for SMM compound annotation, biophysical, 635/667 nm fluorescence (AID 1147); details: streptavidin binding, higher = more signal;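 also: signal reflects streptavidin binding to arrayed compounds as a control protein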
# [7] = small-molecule binders of probe aInhba, primary screen, biochemical, small-molecule microarray, 635/667 nm fluorescence (AID 1148); details: higher = more signal;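 also: score merges 667nm spot fluorescence with signal-to-noise for antibody binding to printed compounds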
# Torsin-1A (Homo sapiens) [8] = target: Torsin-1A (Homo sapiens) (UniProt O14656); experiment: torsin A binders from cell lysate, primary screen, small-molecule microarray, wild-type, 635/667 nm (AID 1149); details: COS7 hTOR1A-WT lysate, 635 nm fluorescence, higher = more signal
# Torsin-1A (Homo sapiens) [9] = target: Torsin-1A (Homo sapiens) (UniProt O14656); experiment: small-molecule binders of mutant TOR1A in lysate, primary screen, cell lysate, small-molecule microarray, COS7 lysate, 635/667 nm fluorescence (AID 1150); details: COS7 hTOR1A mutant lysate, 635 nm fluorescence, higher = more signal;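 also: score pools 667 nm emission and signal to noise measuring lysate protein binding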
# [10] = system: Sonic hedgehog protein (Shh); experiment: small-molecule binders of Shh protein, primary screen, biochemical, small-molecule microarray, 635/667 nm fluorescence (AID 1151); details: small-molecule microarray binding, 635 nm fluorescence; higher = more signal;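 also: Shh protein binding to compounds spotted on small-molecule microarray slides; score combines spot fluorescence intensity with signal-to-noise across triplicate slides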
# [11] = E. coli DRC41 culture turbidity changes, primary screen, E. coli filamentation inducer project, strain DRC41, OD650, 48 h (AID 1152);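 also: E. coli MC1000 strain DRC41 lacking acrAB efflux pump and sulA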; details: E. coli DRC41 (acrAB sulA), higher = more signal, called active from +8 up or from −8 down
# [12] = small-molecule binders of probe aLefty1, primary screen, biochemical, small-molecule microarray, 635/667 nm fluorescence (AID 1153); details: higher = more signal;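 also: score merges spot fluorescence with signal-to-noise ratio from the scanned slide images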
# [13] = PSAC antagonists in infected red cells, primary screen, cell-based, P. falciparum Indochina, OD700, 1 h (AID 1154); details: P. falciparum Indochina infected RBC osmotic lysis, higher = more signal, called active from +8 up or from −8 down
# [14] = PSAC antagonists in infected red cells, primary screen, cell-based, P. falciparum Indochina, OD700, 2 h (AID 1155);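 also: lysis reports solute entry through the parasite surface anion channel PSAC; channel blockers reduce lysis of infected cells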; details: P. falciparum Indochina infected erythrocytes, osmotic lysis OD700; higher = more signal, called active from +8 up or from −8 down
# [15] = osmotic lysis modulators in infected erythrocytes, primary screen, PSAC antagonist project, cell-based, P. falciparum Indochina, OD700, 3 h (AID 1156); details: higher = more signal, called active from +8 up or from −8 down
# [16] = PSAC antagonists in infected red cells, primary screen, cell-based, P. falciparum Indochina, OD700, 18 h (AID 1157); details: P. falciparum Indochina infected erythrocytes, osmotic lysis OD700, 18 h; higher = more signal, called active from +8 up or from −8 down
# [17] = modulators of S6 phosphorylation in cells, primary screen, cell-based, A549, cytoblot, luminescence, serum-stimulated (AID 1158); details: A549 phospho-S6 cytoblot, 5 h, higher = more signal;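 also: serum-stimulated A549 lung adenocarcinoma cells; signal is phosphorylated S6 detected by cytoblot immunostaining with HRP secondary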
# [18] = target: NADPH oxidase 2 (Homo sapiens) (UniProt P04839); experiment: NOX2-dependent H2O2 signal modulators, primary screen, NOX inhibitor project, cell-based, HEK293-NOX2, PMA-stimulated, Amplex Red fluorescence (AID 1159); details: 45 min, higher = more signal, called active from +8 up or from −8 down; also: test concentration not given here
# [19] = target: NADPH oxidase 4 (Homo sapiens) (UniProt Q9NPH5); experiment: NOX4-dependent H2O2 signal modulators, primary screen, NOX inhibitor project, cell-based, HEK293-NOX4, tetracycline-induced, Amplex Red fluorescence (AID 1160); details: 45 min, higher = more signal, called active from +8 up or from −8 down
# [20] = target: NADPH oxidase 5 (Homo sapiens) (UniProt Q96PH1); experiment: NOX5-dependent H2O2 signal modulators, primary screen, NOX inhibitor project, cell-based, HEK293-NOX5, Amplex Red fluorescence (AID 1161); details: HEK293-NOX5, ionomycin, 45 min, higher = more signal
# Sequence of NADPH oxidase 5 (Homo sapiens) (Q96PH1 whole entry, looked up): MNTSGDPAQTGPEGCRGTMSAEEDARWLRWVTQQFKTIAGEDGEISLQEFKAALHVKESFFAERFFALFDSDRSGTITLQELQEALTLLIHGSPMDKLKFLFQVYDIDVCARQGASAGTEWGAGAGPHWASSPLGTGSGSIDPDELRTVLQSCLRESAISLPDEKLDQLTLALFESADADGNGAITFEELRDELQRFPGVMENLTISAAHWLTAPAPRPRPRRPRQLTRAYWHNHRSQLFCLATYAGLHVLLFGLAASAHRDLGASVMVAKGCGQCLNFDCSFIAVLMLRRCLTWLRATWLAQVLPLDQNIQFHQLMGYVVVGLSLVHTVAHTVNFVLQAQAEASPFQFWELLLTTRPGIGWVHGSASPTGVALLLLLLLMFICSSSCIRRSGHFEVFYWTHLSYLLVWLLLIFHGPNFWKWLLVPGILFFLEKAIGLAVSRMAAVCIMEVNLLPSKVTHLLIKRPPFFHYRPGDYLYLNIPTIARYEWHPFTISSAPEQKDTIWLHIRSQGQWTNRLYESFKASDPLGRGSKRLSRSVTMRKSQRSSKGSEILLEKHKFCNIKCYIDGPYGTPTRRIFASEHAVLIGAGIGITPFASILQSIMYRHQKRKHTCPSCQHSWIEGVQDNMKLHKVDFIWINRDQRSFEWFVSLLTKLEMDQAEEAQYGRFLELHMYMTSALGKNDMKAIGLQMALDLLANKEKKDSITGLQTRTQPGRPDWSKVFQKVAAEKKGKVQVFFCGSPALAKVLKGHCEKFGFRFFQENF
# Sequence of NADPH oxidase 2 (Homo sapiens) (P04839 whole entry, looked up): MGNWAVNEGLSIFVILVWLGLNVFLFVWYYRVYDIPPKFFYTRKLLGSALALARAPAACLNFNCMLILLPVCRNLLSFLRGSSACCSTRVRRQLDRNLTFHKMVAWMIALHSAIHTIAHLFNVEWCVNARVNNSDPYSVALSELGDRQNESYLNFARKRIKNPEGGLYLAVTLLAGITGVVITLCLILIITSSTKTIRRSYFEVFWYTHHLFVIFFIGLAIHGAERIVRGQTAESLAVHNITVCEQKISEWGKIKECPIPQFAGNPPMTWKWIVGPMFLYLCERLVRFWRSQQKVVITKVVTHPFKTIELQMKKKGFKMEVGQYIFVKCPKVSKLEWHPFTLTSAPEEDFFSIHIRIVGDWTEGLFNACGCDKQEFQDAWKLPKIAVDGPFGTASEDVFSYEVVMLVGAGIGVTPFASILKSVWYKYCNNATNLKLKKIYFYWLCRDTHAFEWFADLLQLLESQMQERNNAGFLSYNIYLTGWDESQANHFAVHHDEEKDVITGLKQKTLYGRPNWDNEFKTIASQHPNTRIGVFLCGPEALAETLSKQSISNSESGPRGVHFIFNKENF
# Sequence of Streptavidin (Streptomyces avidinii) (P22629 whole entry, looked up): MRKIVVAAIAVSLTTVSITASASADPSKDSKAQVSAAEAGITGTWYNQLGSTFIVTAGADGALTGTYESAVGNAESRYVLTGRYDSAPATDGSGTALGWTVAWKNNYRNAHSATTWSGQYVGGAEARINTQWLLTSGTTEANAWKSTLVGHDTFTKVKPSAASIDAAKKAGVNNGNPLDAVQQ
# Sequence of NADPH oxidase 4 (Homo sapiens) (Q9NPH5 whole entry, looked up): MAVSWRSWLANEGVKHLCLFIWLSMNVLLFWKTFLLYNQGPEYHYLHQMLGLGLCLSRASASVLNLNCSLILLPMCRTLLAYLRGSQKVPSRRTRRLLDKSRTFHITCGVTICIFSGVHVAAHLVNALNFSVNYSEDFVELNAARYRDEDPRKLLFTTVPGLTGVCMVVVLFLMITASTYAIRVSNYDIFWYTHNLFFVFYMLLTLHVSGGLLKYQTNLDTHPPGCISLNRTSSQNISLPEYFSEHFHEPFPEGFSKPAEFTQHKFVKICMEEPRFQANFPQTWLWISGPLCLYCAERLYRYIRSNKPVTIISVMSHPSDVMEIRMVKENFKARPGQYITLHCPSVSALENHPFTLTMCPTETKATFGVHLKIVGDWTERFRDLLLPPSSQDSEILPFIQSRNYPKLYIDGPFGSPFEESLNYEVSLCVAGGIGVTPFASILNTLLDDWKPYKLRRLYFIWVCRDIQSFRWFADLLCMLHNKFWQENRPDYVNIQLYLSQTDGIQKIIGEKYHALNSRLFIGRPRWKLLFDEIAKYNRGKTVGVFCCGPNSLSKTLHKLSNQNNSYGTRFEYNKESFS
# Sequence of Torsin-1A (Homo sapiens) (O14656 whole entry, looked up): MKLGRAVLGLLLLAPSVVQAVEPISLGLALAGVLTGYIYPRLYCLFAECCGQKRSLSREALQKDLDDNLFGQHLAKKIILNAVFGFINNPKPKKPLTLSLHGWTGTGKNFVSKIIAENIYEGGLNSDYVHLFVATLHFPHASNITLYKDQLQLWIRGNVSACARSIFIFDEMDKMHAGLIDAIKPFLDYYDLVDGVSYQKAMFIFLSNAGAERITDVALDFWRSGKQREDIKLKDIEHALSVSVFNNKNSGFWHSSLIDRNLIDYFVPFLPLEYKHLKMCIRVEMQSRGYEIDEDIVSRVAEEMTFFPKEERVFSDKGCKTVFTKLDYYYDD
Structure (SMILES),composite z-score [1],z-score [2],z-score [3],z-score [4],z-score [5],composite z-score [6],composite z-score [7],composite z-score (Torsin-1A (Homo sapiens) [8]),composite z-score (Torsin-1A (Homo sapiens) [9]),composite z-score [10],z-score [11],composite z-score [12],z-score [13],z-score [14],z-score [15],z-score [16],z-score [17],z-score [18],z-score [19],z-score [20]
C=CCOC(=O)[C@@H]1[C@H]2C(=O)O[C@H](c3ccccc3)[C@H](c3ccccc3)N2[C@H](c2ccc(OCCOC(=O)[C@H]3C[C@H]4C(=O)N[C@@H](CCCCNC(C)=O)C(=O)N4[C@H]3c3ccc(O)cc3)cc2)[C@@]12C(=O)Nc1ccc(I)cc12,0.728,-0.317 (inactive),0.645 (inactive),0.549 (inactive),0.906 (inactive),0.0984,0.0073,1.32,1.29,2.07,-0.725 (inactive),0.325,2.99 (inactive),1.92 (inactive),0.855 (inactive),1.23 (inactive),1.3,2.16 (inactive),1.27 (inactive),1.64
CC(=O)NCCCC[C@@H]1NC(=O)[C@@H]2C[C@H](C(=O)NCc3ccc(F)cc3)[C@H](c3cccc(OCCO)c3)N2C1=O,0.0719,-0.608 (inactive),-0.225 (inactive),0.537 (inactive),0.517 (inactive),-0.454,-0.0209,0.544,1.05,1.8,0.197 (inactive),0.0259,5.48 (inactive),0.503 (inactive),-4.35 (inactive),0.374 (inactive),-0.206,1.87 (inactive),1.42 (inactive),1.1
CCCC[C@@H]1C[C@H]1[C@@H](NC(=O)c1cccs1)c1ccc(Cl)cc1,-0.29,-3.19 (inactive),-0.288 (inactive),0.39 (inactive),0.958 (inactive),-1.05,-0.224,-0.989,-1.01,-1.75,-1.06 (inactive),-0.124,0.492 (inactive),-0.696 (inactive),1.13 (inactive),-1.93 (inactive),1.38,-3.93 (inactive),-6.76 (inactive),-2.26
Cc1ccc(S[C@]2(C(=O)NC(C)C)CC(=O)N(C3Cc4ccccc4C3)[C@@H]2c2ccc(CO)cc2)cc1,-0.157,-4.65 (inactive),-0.132 (inactive),-0.231 (inactive),0.978 (inactive),-0.37,-0.32,0.876,0.764,1.67,-0.415 (inactive),-0.357,2.26 (inactive),-0.862 (inactive),1.04 (inactive),-1.88 (inactive),1.95,0.0257 (inactive),-0.029 (inactive),-0.927
NC(=O)NCC#Cc1ccc2c(c1)[C@]1(C(=O)N2)[C@H](C(N)=O)[C@H]2C(=O)O[C@H](c3ccccc3)[C@H](c3ccccc3)N2[C@@H]1c1ccccc1OCCO,0.0902,0.463 (inactive),-0.258 (inactive),0.918 (inactive),-0.447 (inactive),0.28,0.0091,0.247,0.396,1.18,-0.925 (inactive),0.199,2.15 (inactive),0.0353 (inactive),-3.88 (inactive),-0.146 (inactive),-0.128,2.1 (inactive),1 (inactive),0.53
COCCOC(=O)N1C(=O)[C@@]2(c3cc(C#CCCO)ccc31)[C@H](c1ccc(OCCO)cc1)N1[C@H](c3ccccc3)[C@H](c3ccccc3)OC(=O)[C@H]1[C@@H]2C(=O)NC[C@H](O)c1ccccc1,0.619,-2.79 (inactive),-0.668 (inactive),-1.42 (inactive),-0.137 (inactive),0.427,0.0183,0.703,1.16,1.7,1.04 (inactive),-0.0054,2.48 (inactive),1.1 (inactive),0.68 (inactive),0.678 (inactive),0.75,2.04 (inactive),0.385 (inactive),0.419
C=CC[C@]1(C(=O)N2CCCCC2)N=C(c2ccc(OCCCO)cc2)O[C@H]1c1ccccc1N=[N+]=[N-],0.824,-3.21 (inactive),-0.903 (inactive),-0.174 (inactive),-1.18 (inactive),1.87,0.0355,1.02,1.06,0.377,0.297 (inactive),0.707,35.8 (active),31.6 (active),4.43 (inactive),8.93 (active),0.0944,-1.88 (inactive),0.898 (inactive),-0.971
Cc1ccc(N2C(=O)c3ccccc3[C@](C)(C(=O)NCC(C)C)[C@@H]2c2ccc(CO)cc2)nc1,-0.116,0.985 (inactive),-0.309 (inactive),-0.0888 (inactive),-0.002 (inactive),-1.12,-0.147,-0.458,-1.26,-0.656,-0.262 (inactive),-0.147,1.84 (inactive),0.707 (inactive),1.26 (inactive),0.937 (inactive),-0.0528,0.253 (inactive),-0.657 (inactive),-1.63
NC(=O)[C@H]1[C@@H]2C(=O)O[C@@H](c3ccccc3)[C@@H](c3ccccc3)N2[C@@H](c2ccc(O)cc2)[C@]12C(=O)Nc1ccc(C#CCCO)cc12,-0.183,0.134 (inactive),-0.453 (inactive),-0.258 (inactive),0.278 (inactive),-1.57,-0.0044,-1.39,0.806,0.35,-0.331 (inactive),-0.0559,5.17 (inactive),0.92 (inactive),0.696 (inactive),0.442 (inactive),-0.289,0.482 (inactive),-0.661 (inactive),0.563
C=C(CCCC)/C(=C/C[C@@H](OC(=O)c1ccncc1)c1ccc(CO)o1)c1cnc2ccccc2c1,0.209,-1.47 (inactive),-1.26 (inactive),2.38 (inactive),0.176 (inactive),1.39,0.461,1.42,1.07,2.18,0.583 (inactive),0.569,7.06 (inactive),0.843 (inactive),1.17 (inactive),0.0867 (inactive),-0.349,0.194 (inactive),-0.546 (inactive),-0.634
COC(=O)[C@@]1(Cc2ccc(OC)cc2)[C@H]2c3cc(C(=O)N(C)C)n(Cc4ccc(C)c(F)c4F)c3C[C@H]2CN1C(=O)c1ccccc1,0.109,-1.49 (inactive),-0.763 (inactive),1.53 (inactive),1.24 (inactive),0.569,0.0179,-0.124,-0.0724,-1.09,-1.37 (inactive),0.187,1.76 (inactive),-0.0758 (inactive),0.571 (inactive),0.788 (inactive),0.0141,-0.795 (inactive),-0.522 (inactive),3.23
C[C@H]1C2[C@H](Cc3ccccc3)NC(=O)[C@]23C(=O)N[C@H](Cc2ccccc2)C(=O)N[C@@H](Cc2ccccc2)C(=O)NC/C=C\C/C=C/C3[C@@H]2O[C@]12C (stereo not given in full),0.0327,-3.18 (inactive),0.593 (inactive),0.311 (inactive),-1.85 (inactive),-0.214,0.173,-0.0236,0.147,1.65,0.839 (inactive),0.305,3.27 (inactive),0.358 (inactive),-0.0925 (inactive),0.0094 (inactive),0.654,0.453 (inactive),1.1 (inactive),1.26
C=C(CCCC)C(=O)CC[C@@H](OC(C)=O)c1ccccc1OCCO,-0.283,-3.08 (inactive),-0.206 (inactive),9.35 (active),-0.841 (inactive),-0.484,-0.024,-0.0615,0.915,0.276,0.377 (inactive),-0.145,4.13 (inactive),0.663 (inactive),-0.566 (inactive),0.7 (inactive),-0.0442,0.356 (inactive),-0.852 (inactive),-1.68
CCCC=C(CCC)[C@@H](NC(=O)c1ccccc1)c1ccccc1,-0.149,-1.26 (inactive),0.202 (inactive),-0.561 (inactive),1.28 (inactive),0.405,0.0968,-0.106,-0.0692,-0.289,-0.845 (inactive),0.221,1.37 (inactive),0.894 (inactive),0.131 (inactive),0.812 (inactive),0.316,-0.523 (inactive),0.304 (inactive),0.895
Cc1ccccc1C(O)C1C=CC2C(=O)N(c3ccccc3)C(=O)C2N1Nc1ccc(C#N)cc1 (stereo not given),0.51,0.466 (inactive),-1.14 (inactive),-0.133 (inactive),1.66 (inactive),2.17,0.816,0.261,1.58,-0.442,0.307 (inactive),1.1,26 (active),14.9 (active),3.53 (inactive),1.81 (inactive),-0.762,-0.865 (inactive),-4.92 (inactive),-3.18
O=C(NCc1ccccc1)c1ccc(Br)cc1[N+](=O)[O-],0.146,-0.214 (inactive),0.635 (inactive),0.685 (inactive),-0.554 (inactive),-0.453,-0.183,0.0031,-0.232,0.0923,-1.03 (inactive),-0.17,-0.403 (inactive),-0.0642 (inactive),-1.3 (inactive),0.0836 (inactive),-0.597,-0.564 (inactive),-0.281 (inactive),-0.032
